Reference: PubChem BioAssay (NCI)
About 79,000 compounds went through this panel and 15% of them were active in at least one assay; those are over-represented in the sample as a whole. Activity calls are given as the source filed them. Rule as the data show it: active = growth inhibition above about 70%; inactive = the rest.

Experiments:
[1] = NCI Yeast Anticancer Drug Screen. Data for the rad52 strain (AID 147);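 also: 0% = growth of vehicle-treated control cultures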; conditions: S. cerevisiae rad52 mutant growth inhibition, hits give high values
Summary of the method: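 Genetically altered yeast (DNA damage repair defect) treated with compound; inhibition calculated relative to vehicle.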

[2] = NCI Yeast Anticancer Drug Screen. Data for the wt1 strain (AID 149);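 also: 0% = growth of vehicle-treated wt1 cultures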; conditions: S. cerevisiae wt1 strain (SPY 50644) growth inhibition, hits give high values
Summary of the method: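 Yeast wt1 strain exposed to compounds; growth inhibition measured relative to vehicle-treated controls.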

[3] = NCI Yeast Anticancer Drug Screen. Data for the rad50EPP+ strain (AID 151);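 also: 0% = growth of vehicle-treated control cultures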; conditions: S. cerevisiae rad50 mutant strain, hits give high values
Summary of the method: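 Strain rad50EPP+; compound exposure; % growth inhibition vs vehicle.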

[4] = NCI Yeast Anticancer Drug Screen. Data for the mgt1 strain (AID 153); conditions: S. cerevisiae mgt1 mutant growth inhibition, hits give high values
Summary of the method: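 Read-out: yeast growth inhibition vs vehicle control. Strain mgt1, drawn from a panel altered in DNA damage repair or cell cycle control.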

[5] = NCI Yeast Anticancer Drug Screen. Data for the rad50 strain (AID 155);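 also: 0% = growth of vehicle-only cultures of the same strain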; conditions: S. cerevisiae rad50 strain growth inhibition, hits give high values
Summary of the method: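 Yeast carrying a defined DNA repair defect were exposed to test compounds, and growth was compared with vehicle-treated controls to give percent inhibition.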

[6] = NCI Yeast Anticancer Drug Screen. Data for the mec2-1 strain (AID 157); conditions: S. cerevisiae mec2-1 strain, hits give high values
Summary of the method: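 Cells of the genetically defined mec2-1 yeast strain are incubated with test compound. Inhibition of growth is calculated against vehicle-treated controls.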

[7] = NCI Yeast Anticancer Drug Screen. Data for the rad14 strain (AID 159);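 also: 0% = growth of vehicle-treated control cultures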; conditions: S. cerevisiae rad14 strain growth inhibition, hits give high values
Summary of the method: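 Yeast cells carrying a defined DNA-repair defect were exposed to compounds, and growth inhibition was calculated relative to vehicle-treated control cultures.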

[8] = NCI Yeast Anticancer Drug Screen. Data for the sgs1 mgt1 strain (AID 161);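 also: 0% = growth of cultures given vehicle only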; conditions: S. cerevisiae sgs1 mgt1 strain, hits give high values
Summary of the method: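 Test agents were incubated with a DNA-repair-mutant yeast strain. Growth was then read and compared against vehicle-treated controls.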

[9] = NCI Yeast Anticancer Drug Screen. Data for the cln2 rad14 strain (AID 165);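 also: 0% = growth equal to vehicle treated cultures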; conditions: S. cerevisiae cln2 rad14 strain, hits give high values
Summary of the method: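 The screen exposed genetically defined yeast (cln2 rad14) to test compounds and scored growth inhibition relative to vehicle-treated controls.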

[10] = NCI Yeast Anticancer Drug Screen. Data for the bub3 strain (AID 167); conditions: S. cerevisiae bub3 mutant strain, hits give high values
Summary of the method: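 Compounds were applied to a genetically altered yeast strain carrying a cell-cycle control defect. Growth inhibition was scored against vehicle-treated controls.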

[11] = NCI Yeast Anticancer Drug Screen. Data for the wt2 strain (AID 169);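 also: 0% = growth of vehicle-treated yeast cultures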; conditions: S. cerevisiae wt2 strain growth inhibition, hits give high values
Summary of the method: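 Steps: yeast strain treated with compound; growth recorded; inhibition calculated relative to cultures given vehicle alone.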

[12] = NCI Yeast Anticancer Drug Screen. Data for the sgs1 strain (AID 173);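 also: 0% = growth of vehicle-only control cultures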; conditions: S. cerevisiae sgs1 mutant, hits give high values
Summary of the method: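 Inhibition of yeast growth served as the measure. The mutant strain was treated with each compound, and growth was normalised to cultures receiving vehicle alone.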

[13] = NCI Yeast Anticancer Drug Screen. Data for the mlh1 rad18 strain (AID 175); conditions: S. cerevisiae mlh1 rad18 strain growth inhibition, hits give high values
Summary of the method: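 Compound-treated yeast growth, normalised to vehicle controls. Strain bears defined DNA repair mutations.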

[14] = NCI Yeast Anticancer Drug Screen. Data for the mlh1 strain (AID 171);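 also: 0% = growth of vehicle-treated control cultures of the same strain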; conditions: S. cerevisiae mlh1 strain growth inhibition, hits give high values
Summary of the method: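 Yeast screen: mutant strain plus compound, growth scored against vehicle control wells.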

[15] = NCI Yeast Anticancer Drug Screen. Data for the rad18 strain (AID 177); conditions: S. cerevisiae rad18 mutant growth inhibition, hits give high values
Summary of the method: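 Inhibition values reflect reduced yeast growth compared with vehicle-treated controls, using a strain engineered with a DNA damage repair defect.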

[16] = at 5.0 µM (retest, dose inferred, filed as 0.5)
[17] = at 50.0 µM (retest, dose inferred, filed as 5.0)

Measured: growth inhibition

CCCC(=O)Oc1c(C)cc([N+](=O)[O-])cc1[N+](=O)[O-]
inactive: [1]; at 1.2 µM 4% | [1]; at 3.7 µM 26% | [2]; at 1.2 µM 1% | [2]; at 3.7 µM 0% | [3]; at 1.2 µM 35% | [4]; at 1.2 µM 3% | [4]; at 3.7 µM 11% | [4]; at 11.0 µM 56% | [5]; at 1.2 µM 4% | [5]; at 3.7 µM 25% | [5]; [16] 14% | [6]; at 1.2 µM -1% | [6]; at 3.7 µM 21% | [6]; [16] 33% | [7]; at 1.2 µM 1% | [7]; at 3.7 µM 14% | [8]; [16] 39% | [9]; [16] -1% | [10]; at 1.2 µM 12% | [10]; at 3.7 µM 42% | [10]; [16] 40% | [11]; at 1.2 µM 2% | [11]; at 3.7 µM 4% | [12]; at 1.2 µM 5% | [12]; at 3.7 µM 27% | [13]; [16] 18%
active: [1]; at 11.0 µM 99% | [1]; at 33.0 µM 97% | [1]; at 100.0 µM 99% | [2]; at 11.0 µM 98% | [2]; at 33.0 µM 99% | [2]; at 100.0 µM 99% | [3]; at 3.7 µM 77% | [3]; at 11.0 µM 94% | [3]; at 33.0 µM 99% | [3]; at 100.0 µM 99% | [4]; at 33.0 µM 99% | [4]; at 100.0 µM 86% | [5]; at 11.0 µM 98% | [5]; at 33.0 µM 99% | [5]; [17] 99% | [5]; at 50.0 µM 99.4% | [5]; at 100.0 µM 99% | [6]; at 11.0 µM 99% | [6]; at 33.0 µM 99% | [6]; [17] 100% | [6]; at 50.0 µM 99.3% | [6]; at 100.0 µM 99% | [7]; at 11.0 µM 96% | [7]; at 33.0 µM 99% | [7]; at 100.0 µM 99% | [8]; [17] 99% | [8]; at 50.0 µM 99.4% | [9]; [17] 97% | [9]; at 50.0 µM 93.5% | [10]; at 11.0 µM 98% | [10]; at 33.0 µM 99% | [10]; [17] 99% | [10]; at 50.0 µM 99.5% | [10]; at 100.0 µM 99% | [11]; at 11.0 µM 98% | [11]; at 33.0 µM 99% | [11]; at 100.0 µM 99% | [12]; at 11.0 µM 99% | [12]; at 33.0 µM 99% | [12]; at 100.0 µM 99% | [13]; [17] 99% | [13]; at 50.0 µM 99.1%

Cc1ccc(NC(=O)/C(CC2N=c3c(ccc4c(O)c5ccccc5c(O)c34)=NC2O)=N/NC(C)(C)C)cc1 (stereo unspecified)
inactive: [1]; at 1.2 µM 7% | [1]; at 3.7 µM 9% | [1]; at 11.0 µM 33% | [1]; at 33.0 µM 49% | [1]; at 100.0 µM 61% | [2]; at 1.2 µM -19% | [2]; at 3.7 µM 2% | [2]; at 11.0 µM -2% | [2]; at 33.0 µM 8% | [2]; at 100.0 µM -6% | [3]; at 1.2 µM 16% | [3]; at 3.7 µM 34% | [3]; at 11.0 µM 44% | [3]; at 33.0 µM 50% | [3]; at 100.0 µM 54% | [4]; at 1.2 µM 16% | [4]; at 3.7 µM 5% | [4]; at 11.0 µM -1% | [4]; at 33.0 µM 22% | [4]; at 100.0 µM 22% | [5]; at 1.2 µM 17% | [5]; at 3.7 µM 23% | [5]; [16] -3% | [5]; at 11.0 µM 30% | [5]; at 33.0 µM 54% | [5]; [17] 65% | [5]; at 100.0 µM 65% | [6]; at 1.2 µM 15% | [6]; at 3.7 µM 18% | [6]; [16] 13% | [6]; at 11.0 µM 38% | [6]; at 33.0 µM 44% | [6]; [17] 25% | [6]; at 50.0 µM 1.25% | [6]; at 100.0 µM 35% | [7]; at 1.2 µM 9% | [7]; at 3.7 µM -9% | [7]; at 11.0 µM -10% | [7]; at 33.0 µM 0% | [7]; at 100.0 µM 1% | [8]; [16] -7% | [8]; [17] 2% | [8]; at 50.0 µM -0.2% | [9]; [16] -25% | [9]; [17] -3% | [9]; at 50.0 µM -19.9% | [10]; at 1.2 µM -3% | [10]; at 3.7 µM -2% | [10]; [16] 3% | [10]; at 11.0 µM -1% | [10]; at 33.0 µM 1% | [10]; [17] 17% | [10]; at 50.0 µM 33.6% | [10]; at 100.0 µM -1% | [11]; at 1.2 µM 0% | [11]; at 3.7 µM 1% | [11]; at 11.0 µM 4% | [11]; at 33.0 µM 5% | [11]; at 100.0 µM 7% | [14]; at 1.2 µM 7% | [14]; at 3.7 µM 16% | [14]; at 11.0 µM 10% | [14]; at 33.0 µM 28% | [14]; at 100.0 µM 16% | [12]; at 1.2 µM 3% | [12]; at 3.7 µM 4% | [12]; at 11.0 µM 2% | [12]; at 33.0 µM 1% | [12]; at 100.0 µM 1% | [13]; [16] 3% | [13]; [17] 32% | [13]; at 50.0 µM 27.4% | [15]; at 1.2 µM -4% | [15]; at 3.7 µM 12% | [15]; at 11.0 µM 20% | [15]; at 33.0 µM 40% | [15]; at 100.0 µM 18%
active: [5]; at 50.0 µM 77.6%
